Assay outcomes from PubChem.
TSHR antagonist – human thyrotropin receptor antagonism; P16473; TSHR-expressing cells, TSH-stimulated cAMP HTRF, 2 h; stronger effect = lower value; activity change, negative = inhibition, % at 11.5 µM; 0.2% of 330,000 active; AID 504810;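 active means activity change below a set negative limit, meaning inhibition stronger than a set level, cut at about -70% in these data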; further: on the % scale 0 is the no-effect control and ±100 the full control effect
Target sequence (P16473 whole entry, looked up): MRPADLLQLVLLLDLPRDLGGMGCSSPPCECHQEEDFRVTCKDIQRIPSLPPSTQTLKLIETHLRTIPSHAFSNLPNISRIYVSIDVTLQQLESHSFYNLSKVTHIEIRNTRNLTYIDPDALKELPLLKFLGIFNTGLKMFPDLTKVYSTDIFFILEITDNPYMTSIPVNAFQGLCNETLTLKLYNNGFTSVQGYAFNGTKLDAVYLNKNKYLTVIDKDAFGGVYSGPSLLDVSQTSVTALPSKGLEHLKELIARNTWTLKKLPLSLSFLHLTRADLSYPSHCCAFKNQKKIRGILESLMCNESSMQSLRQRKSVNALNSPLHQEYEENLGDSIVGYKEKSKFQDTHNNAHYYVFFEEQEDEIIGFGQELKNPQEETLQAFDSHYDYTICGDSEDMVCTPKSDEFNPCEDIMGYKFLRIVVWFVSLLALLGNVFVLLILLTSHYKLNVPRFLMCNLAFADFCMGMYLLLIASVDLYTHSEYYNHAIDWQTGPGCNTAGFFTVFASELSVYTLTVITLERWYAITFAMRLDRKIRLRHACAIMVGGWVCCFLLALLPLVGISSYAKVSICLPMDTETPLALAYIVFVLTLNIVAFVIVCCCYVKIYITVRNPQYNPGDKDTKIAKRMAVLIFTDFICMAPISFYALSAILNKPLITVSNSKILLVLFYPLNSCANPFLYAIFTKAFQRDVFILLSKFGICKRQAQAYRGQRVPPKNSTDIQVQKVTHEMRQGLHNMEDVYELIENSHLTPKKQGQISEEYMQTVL
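Read-out is FRET at 665 nm (cryptate excitation 337 nm) from a cryptate-tagged anti-cAMP antibody, competed by cell cAMP against cAMP-d2. Compounds are tested on freshly harvested TSHR cells challenged with 4nM TSH (EC80) for 2 hours at 37 deg C.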
B2AR arrestin – recruits beta-arrestin to the human beta2-adrenergic receptor; P07550; beta-arrestin recruitment to beta2AR, cell-based reporter; Potency, µM (doses to about 46.1 µM), for the others: at the highest dose activation, actives largely listed as activators; 0.02% of 330,000 active; AID 492947; active means well fitted activation curve with a large enough effect;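 further: potency means the concentration at half of the fitted maximal effect; 0% = DMSO controls and full agonism = EC100 isoproterenol or metaproterenol; nearly all actives have a fitted effect of over 65% in size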
D3 antag – blocks the human D3 dopamine receptor. max response, negative = inhibition, %. D3R cells, DiscoveRx beta-arrestin luminescence, antagonist mode; stronger effect = lower value. 2.5% of 360,000 active. AID 652054; in the data active means max response below about -50%; further: on the % scale 0 is the no-effect control and ±100 the full control effect
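Cells expressing the human receptor were seeded at 1500 cells/well, incubated overnight at 37 degrees C in 5% CO2, then exposed to library compounds with dopamine controls for 90 minutes at 37 degrees C before luminescent detection.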
D3 ag – activates the human D3 dopamine receptor; P35462; D3R DiscoveRx beta-arrestin cells, luminescence, 90 min; max activation, %; 0.58% of 410,000 active; in the data active means max activation above about 30%; further: 0% is about no effect
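Agonist mode: compounds and dopamine controls were applied to plated cells for 90 min at 37 degrees C after an overnight attachment at 1500 cells/well. Luminescent read-out followed 30 - 60 minutes at room temperature with DiscoveRx detection reagent.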
Numbers without * were called inactive; u = inconclusive; x = not tested or not shown; ! = a repeat was not active. The list is not random: actives were taken first. Their share in the collection is about 2.9%.

SMILES	TSHR antagonist	B2AR arrestin	D3 antag	D3 ag
COc1cccc(NC(=O)C2CCN(c3nc4ccccc4nc3C(F)(F)F)CC2)c1	x	x	x	32*
COc1ccc(C(=O)C2CCCN(Cc3cccn3-c3ccccn3)C2)cc1F (stereo not given)	26	0%	-1	-2
CNC(=S)NNC(=O)COc1cccc(C)c1C	-3	-1%	-62*	-5
CCOC(=O)[C@@H]1[C@H]2COc3cc(OC)ccc3[C@@H]2N2C(=O)N(c3ccc(OC)cc3)C(=O)[C@@]12C	-5	0%	34	0
COC(=O)C1=C(C)N(Cc2ccccc2)C(=NCc2ccc(OC)cc2)N[C@H]1c1ccc(Br)cc1	-5	-2%	x	x
CCOC(=O)[C@@H]1[C@H]2COc3cc(OC)ccc3[C@@H]2N2C(=O)N(c3ccc(Cl)cc3)C(=O)[C@]12C	x	x	-25	34*
O=C(NCCN1CCC(n2c(=O)[nH]c3ccccc32)CC1)c1ccccc1C(F)(F)F	x	x	-77*	-13
CCOc1cccc(CN2CCCC(N3CCN(c4cccc(Cl)c4)CC3)C2)c1O (stereo not given)	1	0%	-24	24
Cc1c(C(=O)O)oc2ccc(S(=O)(=O)N3CCCC3)cc12	19	4%	40	4
Cc1cc(N2CCN(c3ncccn3)CC2)nc2c(C)cccc12	-11	0%	18	36*
COc1cccc(CNC(=O)c2ccc3c(c2)sc2nc(-c4ccccc4)cn23)c1OC	x	x	x	5
CCOc1ccc(N=C2NC(=O)S/C2=C\c2ccc(N(C)C)cc2)cc1	-8	0%	-69*	-11
CCCn1c(CCNc2nc(-c3cccc(Br)c3)cs2)nc2ccccc21	x	x	35	33*
Cc1cc2c(cc1NS(=O)(=O)c1ccc(Br)cc1)n(C)c(=O)c(=O)n2C	x	x	x	-6
Cc1nc2c(OCc3ccc(Cl)cc3Cl)cccn2c1N(C)Cc1cccs1	x	x	-71*	-17
CC(CNC(=O)Cn1cnc2c(NCc3ccccc3)ncnc21)c1ccccc1 (stereo not given)	-4	-1%	5	45*
Cc1cc2nc(-c3ccc(F)cc3)c(CC(C)(C)C)n2c(C)c1Br	x	x	-19	-7
COc1ccc2cc(CN(CCCN3CCOCC3)Cc3nnnn3C3CCCCC3)c(=O)[nH]c2c1	22	0%	-50*	-35
CN1CCN(CCC(=O)N2c3ccccc3Sc3ccc(Cl)cc32)CC1	-30	0%	-51*	-13
O=C(Nc1ccccc1)OCC(CN1CCCCC1)OC(=O)Nc1ccccc1 (stereo not given)	-5	0%	-89*	-80
CCCN1C(=O)C(NC(=O)c2ccccc2OC)(C(F)(F)F)C(C(=O)OC)=C1C (stereo not given)	x	x	x	17
Oc1ccc2ccccc2c1CN1CCN(c2ccccc2F)CC1	0	0%	-95*	-6
Cc1ccc(NC(=O)c2c(C)nc3sc(C(=O)Nc4ccc(F)cc4)c(N)c3c2-c2ccc(C)o2)c(C)c1	x	x	x	13
CCOC(=O)C1(CCOc2ccccc2)CCN(Cc2ccc(O)c(Cl)c2)CC1	6	5%	-69*	-17
CC(=O)c1cccc(NC(=O)c2ccc3c(c2)CCCC3)c1	-131*	0%	u	-23
SMILES	TSHR antagonist	B2AR arrestin	D3 antag	D3 ag
O=C1C2CCCCN2C(=O)N1CCCCN1CCN(c2ccccc2Oc2ccccc2)CC1 (stereo not given)	-1	0%	-104*	-22
Cc1cc2c(cc1S(=O)(=O)N(CCO)Cc1ccccc1)OCC(=O)N2	x	x	x	0
Cc1ccc(C)c(C(=O)C(C)OC(=O)c2cccn2C)c1 (stereo not given)	-12	0%	-51*	-1
Cc1c(N=Cc2c(O)n(C)c(=O)c3ccccc23)c(=O)n(-c2ccccc2)n1C	-9	0%	42	33*
O=C1c2cc([N+](=O)[O-])cc3cc([N+](=O)[O-])cc(c23)C(=O)N1c1ccccn1	-10	-1%	-76*	-40
O=C(Nc1ncc(S(=O)(=O)c2ccc([N+](=O)[O-])cc2)s1)c1cccc2ccccc12	-82*	-1%	6	8
CCc1ccc(-c2nc(SCC(=O)NCC3CCCO3)c(-c3ccc(F)cc3)[nH]2)cc1 (stereo not given)	x	x	x	-18
Cc1cc2c(s1)c(C#N)c(C(=O)NCc1ccccc1F)n2C	19	0%	x	x
Cc1ccc(-c2csc3ncnc(N4CCN(Cc5ccccc5)CC4)c23)cc1	7	-1%	39	-16
COc1ccc(-c2nc3ccccc3o2)cc1NC(=O)c1ccc(-c2cccc(Cl)c2C)o1	x	x	x	4
COc1ccccc1-n1c(=S)[nH]c2c(sc(=S)n2-c2ccccc2C)c1=O	-5	0%	-78*	56*
Cc1nn(-c2ccc(C(=O)NCC(c3ccco3)N3CCCC3)cc2)c(C)c1Cl (stereo not given)	-28	0%	-7	57*
CC1CCN(C(=O)c2ncn3c2c(=O)[nH]c2ccccc23)CC1	x	x	9	0
CC(C)(C)C(=O)Cn1ncc(Cl)c(Cl)c1=O	32	0%	-11	1
COc1ccccc1-c1nc(C(=O)NCC2CCCO2)cc2c1[nH]c1ccccc12 (stereo not given)	-13	0%	27	3
CCOc1cccc(C2c3[nH]c4ccccc4c3CCN2C(=O)Cc2cccc(OCC)c2OCC)c1 (stereo not given)	x	x	x	7
COc1ccc(N2CCN(C(=O)C3CCN(S(=O)(=O)c4cnc[nH]4)CC3)CC2)cc1	x	x	x	1
COc1ccc(OC)c(NC2=NC3(CCCC3)N=C(N)N2)c1	10	0%	-58*	-5
Cc1cccc(C2=NN(c3ccccc3)[C@H](CO)[C@H]2c2ccccc2)c1	-6	0%	14	42*
COc1cc(C2C(C(C)=O)=C(O)C(=O)N2CCc2c[nH]c3ccccc23)ccc1O (stereo not given)	-10	-1%	-56*	0
CSc1cccc(CN2CCN(CCc3ccccc3)C(CCO)C2)c1 (stereo not given)	12	-1%	-114*	-25
CCc1cccc(C)c1NC(=O)c1cc(S(=O)(=O)N2CCCCCC2)cn1C	x	x	x	-2
COc1ccc(Cn2c(=O)c3oc4ccccc4c3n(Cc3cccc(C(F)(F)F)c3)c2=O)cc1	x	x	x	-7
CC1CCN(S(=O)(=O)c2ccc3c(c2)C(Cl)(Cl)C(=O)N3)CC1	x	x	-70*	-6
CC1(C(=O)NS(=O)(=O)c2cccc(F)c2)CCN1C(=O)CC1CCCCC1 (stereo not given)	x	x	14	30*
SMILES	TSHR antagonist	B2AR arrestin	D3 antag	D3 ag
COc1ccc(C[C@@H]2CN3C(=NC[C@@H]3C)N2CCNC(=O)c2ccc(C)c(Br)c2)cc1	-6	-1%	-52*	-58
CCN1CCN(C(=S)c2ccc(Br)cc2)CC1	-3	0%	-55*	-24
C=CCn1c(SCC(=O)Nc2sccc2C(N)=O)nc2ccc(Cl)cc2c1=O	-26	0%	106	19
C=Cc1c(C)c2cc3nc(cc4[nH]c(cc5nc(cc1[nH]2)C(C)=C5CCC(=O)OC)c(CCC(=O)O)c4C)[C@@]1(C)C3=CC=C(C(=O)OC)[C@H]1C(=O)OC	x	x	x	8
Cc1ccc(NC(=O)c2nc(S(C)(=O)=O)ncc2N(Cc2ccccc2)Cc2ccco2)c(C)c1	x	x	x	8
CCc1ccc(NC(=O)CSC2=Nc3ccccc3C3=NC(CCC(=O)NCCc4ccccc4)C(=O)N23)cc1 (stereo not given)	x	x	x	2
Cc1ccccc1C(OCCN(C(C)C)C(C)C)c1ccccc1 (stereo not given)	1	0%	-5	-10
